Bioassay records: PubChem BioAssay, National Center for Advancing Translational Sciences (NCATS)
nsP2pro primary: Primary qHTS for inhibitors of NSP2Pro chikungunya virus (CHIKV) | FRET peptide cleavage, nsP2pro, fluorescence 1 h | Potency, µM (top dose mostly 24.9 µM), for inactives: at the highest dose activity change, negative = inhibition, usual class: inhibitors | 31,000 compounds, 1.1% hits | Polyprotein P1234 (Chikungunya virus (strain S27-African prototype)), Q8JUX6; further: nearly all actives have a fitted effect of over 60% in size
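Enzyme 150 nM, substrate 2.5 uM (both final); Tris-HCl 10 mM pH 8.0 + 0.01% Tween 20; cpd up to 25 uM, 7 pts; 15 min preinc., 1 h RT; fluorescence ex 525/em 598.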
CHIKV nsP2 cell: Secondary cell base assay for inhibitors of NSP2Pro Chikungunya virus (CHIKV); cell-based CHIKV nsP2 protease reporter assay; Potency, µM (series often up to 51.1 µM), for inactives: at the highest dose activity change, negative = inhibition, hits mostly inhibitors; 450 compounds, 10% hits; shares compounds with nsP2pro primary; further: nearly all actives have a fitted effect of over 70% in size
CHIKV NSP2 FL: Selectivity profile for inhibitors of NSP2Pro chikungunya virus (CHIKV): Full length NSP2 enzyme counterscreen (CHIKV-NSP2) | Potency, µM (titrated, usually from 50.7 µM), inactives show at the top dose activity change, negative = inhibition, actives largely listed as inhibitors | shares compounds with nsP2pro primary | Full-length CHIKV NSP2 protease enzymatic counterscreen | 410 compounds, 39% hits; further: nearly all actives have a fitted effect of over 65% in size
Furin counterscr: Selectivity profile for inhibitors of NSP2Pro chikungunya virus (CHIKV): Human furin counterscreen | shares compounds with nsP2pro primary | Recombinant human furin enzymatic counterscreen, fluorogenic substrate | Potency, µM (doses to about 50.6 µM), for the others: at the top dose activity change, negative = inhibition, hits mostly inhibitors | 410 compounds, 6% hits
NS23 peptide cs: Selectivity profile for inhibitors of NSP2Pro chikungunya virus (CHIKV): Endogenous NS2/3 peptide Counterscreen. shares compounds with nsP2pro primary. Purified CHIKV nsP2 protease, endogenous NS2/3 peptide cleavage. Potency, µM (highest dose often 51 µM), inactives show top-dose activity change, negative = inhibition, actives largely listed as inhibitors. 410 compounds, 34% hits. AID 1964103, 2024; further: nearly all actives have a fitted effect of over 55% in size
Papain cs: Selectivity profile for inhibitors of NSP2Pro chikungunya virus (CHIKV): Papain Counterscreen; Potency, µM (top dose mostly 51 µM), for the others: at the highest dose activity change, negative = inhibition, usual class: inhibitors; purified papain protease activity, enzymatic inhibition; 410 compounds, 5% hits; shares compounds with nsP2pro primary
nsP2pro conf qHTS: Confirmatory qHTS for inhibitors of NSP2Pro chikungunya virus (CHIKV); shares compounds with nsP2pro primary; CHIKV nsP2 protease enzymatic activity, qHTS; Potency, µM (doses to about 25.5 µM), for the others: top-dose activity change, negative = inhibition, hits mostly inhibitors; 410 compounds, 43% hits; AID 1964105, 2024; further: nearly all actives have a fitted effect of over 75% in size
HCV NS3 4A cs: Selectivity profile for inhibitors of NSP2Pro chikungunya virus (CHIKV): NS34A-HCV Counterscreen; shares compounds with nsP2pro primary; HCV NS3/4A protease biochemical counterscreen; Potency, µM (titrated, usually from 50.9 µM), hits mostly inhibitors; 410 compounds, 20% hits; further: nearly all actives have a fitted effect of over 55% in size
Active calls of the source: *; i = inactive; ? = inconclusive; [ ] = another dose, or the depositor's remark. Many of the other results were omitted from the sample, so hits are more common in it than they were. The call rests on the fitted dose curve. On the % scale 0 is the no-effect control and ±100 the full control effect; potency means the concentration at half of the fitted maximal effect.

SMILES	nsP2pro primary	others
O=C(NC1CCCCC1)OC[C@H]1C[C@@H]2CCN1C[C@@H]2c1cc(C2CCCC2)nc(-c2ccncc2)n1	7.9µM*	CHIKV nsP2 cell=-50%;CHIKV NSP2 FL=?;Furin counterscr=?;NS23 peptide cs=?;Papain cs=-5%;nsP2pro conf qHTS=9µM*;HCV NS3 4A cs=15µM*
O=C(O)c1cccc(-c2noc(-c3cccc(F)c3)n2)c1	i
CC1=NOC2(CCN(Cc3ccc(Cl)cc3)CC2)C1	i
O=C(O[C@@H]1Cc2c(O)cc(O)cc2O[C@@H]1c1ccc(O)c(O)c1)c1cc(O)c(O)c(O)c1	?	CHIKV nsP2 cell=-24%;CHIKV NSP2 FL=23µM*;Furin counterscr=-6%;NS23 peptide cs=15µM*;Papain cs=-26%;nsP2pro conf qHTS=?;HCV NS3 4A cs=?
CC(=O)Nc1ccc(S(=O)(=O)Nc2cccc3cccnc23)cc1	i
C=C1C(=O)O[C@@H]2/C=C(\CO)CC/C=C(\CO)[C@H](OC(C)=O)C(OC(=O)C(C)CC)C12 (some centres undefined)	-3%[10 µM]
Cc1ccc(-c2cc(C(=O)Nc3ccn[nH]3)c3ccccc3n2)cc1C	2%
COCCN1C(=O)c2ccccc2C(C(=O)Nc2ccc3[nH]ccc3c2)C12CCCC2 (centres undefined)	0%
CCOC(=O)c1ccc(OCCN2C[C@H](O)[C@@H](O)[C@H](O)[C@H]2CO)cc1	?	CHIKV nsP2 cell=-4%[17.6 µM];CHIKV NSP2 FL=?;Furin counterscr=14µM*;NS23 peptide cs=-16%[17.2 µM];Papain cs=-14%[17.2 µM];nsP2pro conf qHTS=?;HCV NS3 4A cs=i
Oc1ccc(CNc2cc(C(F)(F)F)ccn2)c2cccnc12	-3%
CC(=O)Nc1cccc([S+](=O)([O-])N2CCCN([S+](=O)([O-])c3cccc(NC(C)=O)c3)CC2)c1	i
N#Cc1ccccc1CCc1nc2ncc(Br)cc2[nH]1	i
CC(C)(C)OC(=O)N1CCN(c2ccc(NCc3ccc(-c4ccc(C(C)(C)C)cc4)o3)cc2)CC1	-1%
Cc1[nH]cnc1C[C@H]1CCc2c(C)c3ccccc3n2C1=O	?	CHIKV nsP2 cell=-7%;CHIKV NSP2 FL=97%;Furin counterscr=-4%;NS23 peptide cs=-7%;Papain cs=-6%;nsP2pro conf qHTS=53%;HCV NS3 4A cs=i
Cc1ccc([S+](=O)([O-])N2CCCC2C(=O)N2CCC3(CC2)CC(=O)Nc2ccccc2O3)cc1 (centres undefined)	-1%
CN1C[C@H](C(=O)N[C@]2(C)O[C@@]3(O)[C@@H]4CCCN4C(=O)[C@H](Cc4ccccc4)N3C2=O)C=C2c3cccc4[nH]cc(c34)C[C@H]21	?	CHIKV nsP2 cell=9%;CHIKV NSP2 FL=?;Furin counterscr=-14%;NS23 peptide cs=13µM*;Papain cs=46%;nsP2pro conf qHTS=?;HCV NS3 4A cs=i
Cc1nn(CCC#N)c(C)c1[C@@H]1C=C[C@@H](NC(=O)c2cccs2)C1	?	CHIKV nsP2 cell=4%
O=C(Nc1cccnc1)c1ccco1	2%
Fc1ccc(CN2CCn3c(nnc3-c3ccncc3)C2)cc1	-5%
CN(C)c1cccc(-c2nc(N3CCC(C(N)=O)CC3)ncc2F)c1	5%
O=C(Nc1ccc(Cl)c(C(F)(F)F)c1)Nc1cccc(-c2ccncc2)n1	1%
C[C@H]1[C@H](OC(=O)CCC(=O)O)O[C@@H]2O[C@@]3(C)CC[C@H]4[C@H](C)CC[C@@H]1[C@@]24OO3	-10%
CSCC[C@H](NC(C)=O)C(=O)O	-15%
COc1ccc(N2CCN(C(=O)c3cc4ccc5cccnc5c4[nH]3)CC2)cc1	-9%
Cn1nccc1Nc1nccc(-c2ccn([C@H](CO)c3ccc(Cl)c(F)c3)c(=O)c2)n1	11%
SMILES	nsP2pro primary	others
O=C1C(Cl)=C(N2CCOCC2)C(=O)N1c1ccc(Cl)c(Cl)c1	?	CHIKV nsP2 cell=?;CHIKV NSP2 FL=?;Furin counterscr=-11%[17.3 µM];NS23 peptide cs=?;Papain cs=?;nsP2pro conf qHTS=3.1µM*;HCV NS3 4A cs=i
CN(C)CCCNC(=O)c1ccc(-c2cnc3c(O)ccc(C(=O)O)c3c2)cc1	i
O=C1Nc2ccccc2/C1=C\c1ccc(O)c(F)c1	i
CCC(=C(c1ccc(OCCN2CCCC2)cc1)c1ccc(OCCN2CCCC2)cc1)c1ccccc1	93%
CNC(=O)C1=C(C)NC(Nc2nc3ccccc3o2)=NC1c1nn(C)cc1Cl (centres undefined)	i
Cc1cc(-c2nnc3n2CCCCC3)c(C)n1-c1ccncc1	-17%
c1cncc(CN2CCn3c(nnc3C3CCCNC3)C2)c1 (centres undefined)	?	CHIKV nsP2 cell=7%
CCCN(Cc1cccs1)c1ncnc2ccc(-c3ccc4c(c3)OCO4)cc12	5%
O=C(NC1CCN(Cc2cccc(-c3cccs3)c2)CC1)c1cccc(Cl)c1	i
O=[N+]([O-])C(Br)(CO)CO	2.5µM*	CHIKV nsP2 cell=0%;CHIKV NSP2 FL=9.2µM*;Furin counterscr=2%;NS23 peptide cs=9.2µM*;Papain cs=-7%;nsP2pro conf qHTS=1.6µM*;HCV NS3 4A cs=?
O=C1Nc2c(Cl)cccc2/C1=C\c1cc(Cl)c(O)c(Cl)c1	i
Cc1ccc(C)c(NC(=O)CN2C(=O)C(c3ccccc3)=NC23CCCC3)c1	i
Cc1cc(NC(=S)N2CCN(c3cccc(C(F)(F)F)c3)CC2)nc2ccccc12	-5%
Cc1ccc(S(=O)(=O)c2nc(S(=O)(=O)c3ccc(C)cc3)c(NC(C)C)s2)cc1	-13%
C=C1CCCC2(C)CCC(C(C)(C)OC3OC(C)C(O)C(O)C3OC(=O)/C(C)=C\C)CC12 (centres undefined)	-12%[10 µM]
